# Rpn11 block: blocks the human proteasome subunit Rpn11; O00487; human 26S proteasome, Ub4-pepOG fluorescence polarization; 20S core pre-blocked with epoxomicin; inhibition, % at 20 µM; actives 0.59% (n = 360,000);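 active means inhibition at 20 µM, scaled to each plate's controls, above about 33%, limit read from the data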
# ZTA DNA inh: blocks Epstein-Barr virus ZTA, an EBNA-1 counter-screen. P03206. ZTA-DNA binding, fluorescence polarization. inhibition, % at 11 µM. actives 0.15% (n = 320,000). AID 2234; in the data active means inhibition above about 33%
# GRIN3A LBD mod: modulators (binders) of human NR3A ligand-binding domain | NR3A LBD differential scanning fluorimetry, Tm shift; 0% = protein alone, 100% = glycine-bound protein | Tm shift relative to glycine control, % at 25 µM | actives 2.5% (n = 340,000);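 active means melting temperature shift of at least 10% of the positive control shift, at one fixed dose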
# TPT1 inh: blocks Candida albicans tRNA 2'-phosphotransferase; actives 0.81% (n = 300,000); inhibition, % at 5 µM; recombinant caTPT1, FP RNA substrate dephosphorylation;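 active means inhibition above the mean of all tested compounds plus 3 SD, set per screening campaign, cut at about 24% in these data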;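 further: plate controls were DMSO alone for no effect and ferristatin control at 100 nM for full effect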
# EBNA-1 inhibitor: blocks EBNA-1 binding to DNA | EBNA-1 DNA binding, fluorescence polarization | inhibition, % at 14.8 µM | actives 0.34% (n = 300,000); in the data active means inhibition above about 28%
# dFosB act: enhances mouse delta FosB homodimer DNA binding; P13346; purified delta FosB, TAMRA-CDK5 oligo fluorescence polarization; percent of positive-control signal above neutral wells; activation, % at 25 µM; actives 0.99% (n = 340,000); AID 493131;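 active means mean activation above about 17%, with every replicate also reaching it, limit read from the data, passing the limit was not always enough; inconclusive means only one of the two conditions met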
# caTPT1 confirm: confirmation of Candida albicans TPT1 inhibitors. actives 74% (n = 2,400). recombinant caTPT1, fluorescence polarization, RNase T1 coupled. shares compounds with TPT1 inh. inhibition, % at 5 µM;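 active means inhibition above the primary screen limit, the mean inhibition of all tested compounds plus 3 SD, cut at about 25% in these data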
# RNase T1 inh: blocks Aspergillus oryzae RNase T1, a TPT1 counter-screen; actives 83% (n = 2,400); RNase T1 cleavage, fluorescence polarization, 1536-well; AID 2153; inhibition, % at 5 µM; shares compounds with TPT1 inh;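 active means inhibition above the solvent-only control well mean plus 3 SD, limit set per screening run, cut at about 23% in these data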;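 further: plate controls were DMSO wells with enzyme for no effect and wells without RNase T1 for full effect; inhibitors block cleavage so intact labeled substrate keeps polarization high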
# Zta DNA confirm: confirmation of Epstein-Barr virus ZTA DNA binding inhibitors; shares compounds with ZTA DNA inh; Zta-ZRE DNA binding, fluorescence polarization; inhibition, % at 11.1 µM; actives 30% (n = 320);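 active means mean inhibition across triplicate runs above the hit threshold derived for the original primary screen, cut at about 33% in these data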;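 further: 0% = Zta with DMSO and 100% = wells lacking Zta protein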
# EBNA-1 counter: EBNA-1 DNA binding inhibition, counter-screen for ZTA; shares compounds with ZTA DNA inh; inhibition, % at 14.8 µM; fluorescence polarization; AID 2362; 320 tested, under 10 active; call rule not given here
# Rpn11 confirm: confirmation of human proteasome Rpn11 inhibitors; inhibition, % at 20 µM; AID 602318; purified human 26S proteasome, Ub4-pepOG fluorescence polarization; proteasome pretreated with epoxomicin; actives 29% (n = 1,900); shares compounds with Rpn11 block
# MMP-2 counter: blocks human MMP-2, flagging nonselective RPN11 hits; inhibition, % at 20 µM; shares compounds with Rpn11 block; actives 4% (n = 1,900); AID 602330; recombinant MMP-2, FRET peptide cleavage fluorescence;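 further: human MMP-2 activated beforehand with APMA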
# Target sequence (P08253 whole entry, looked up): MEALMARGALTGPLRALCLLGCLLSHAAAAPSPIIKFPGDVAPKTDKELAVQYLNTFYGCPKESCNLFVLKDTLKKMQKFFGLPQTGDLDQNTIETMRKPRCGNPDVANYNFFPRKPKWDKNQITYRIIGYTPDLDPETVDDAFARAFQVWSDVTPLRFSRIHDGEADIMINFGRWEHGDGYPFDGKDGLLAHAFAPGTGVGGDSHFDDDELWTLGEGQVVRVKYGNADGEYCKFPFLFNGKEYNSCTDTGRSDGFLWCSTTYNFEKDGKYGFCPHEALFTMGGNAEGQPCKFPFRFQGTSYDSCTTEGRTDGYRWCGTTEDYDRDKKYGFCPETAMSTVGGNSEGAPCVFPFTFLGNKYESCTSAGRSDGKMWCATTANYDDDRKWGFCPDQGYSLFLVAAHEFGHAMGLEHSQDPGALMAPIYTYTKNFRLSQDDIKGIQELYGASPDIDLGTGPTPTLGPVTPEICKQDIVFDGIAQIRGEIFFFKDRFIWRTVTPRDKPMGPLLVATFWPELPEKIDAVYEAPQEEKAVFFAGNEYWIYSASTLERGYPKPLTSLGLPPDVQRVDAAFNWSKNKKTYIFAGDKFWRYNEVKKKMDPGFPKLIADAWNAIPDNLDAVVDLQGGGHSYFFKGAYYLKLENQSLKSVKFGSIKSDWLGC
# Thrombin FP: counter-screen for RPN11 inhibitors: inhibition of bovine thrombin. actives 13% (n = 1,900). AID 602333. shares compounds with Rpn11 block. bovine thrombin cleavage of Ub4-pepOG, fluorescence polarization. inhibition, % at 20 µM;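 active means mean inhibition at least 40% at 20 µM, or signal 3 deviations below plate average, so some actives read negative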;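 further: plate controls were thrombin with DMSO for no effect and buffer wells lacking thrombin for full effect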
# The depositor's hits bear a star; ? = inconclusive; nt = no result given; + = active, no number. A selection: hits, their analogues and other compounds. The true share with any hit is near 4.5%. Unless noted, no stated cut-off is given here; in the data, active means inhibition above about 40%; inactive means the rest.
SMILES,Rpn11 block,ZTA DNA inh,GRIN3A LBD mod,TPT1 inh,EBNA-1 inhibitor,dFosB act,caTPT1 confirm,RNase T1 inh,others
Cc1cccc(-n2c(/C=C/c3ccc([N+](=O)[O-])o3)nc3ccccc3c2=O)c1,nt,-1,0,40*,5,-3,56*,52*,
O=c1c2ccccc2nc(/C=C/c2ccccc2)n1-c1ccc(O)cc1,-7,-10,-8,-5,17,-15,nt,nt,
O=C1NC(=O)N(c2ccccc2)C(=O)/C1=C\C=C\c1ccccc1,-1,4,7,11,-5,-7,nt,nt,
CCCCN1C(=O)/C(=C\c2ccco2)C(=O)N(CCc2ccccc2)C1=O,26,12,0,43*,8,-12,6,9,
Cn1c[n+](C)cc1C(O)c1ccccc1 (stereo unspecified),-2,16,-2,1,4,-5,nt,nt,
CC(C)NC(=O)c1ccc(N2CC3CC(C2)c2cccc(=O)n2C3)c([N+](=O)[O-])c1 (stereo unspecified),-8,-3,-3,-2,1,-1,nt,nt,
CCOC(=O)[C@@]12C(=O)C(=O)N[C@]1(c1ccccc1)C1OCCCC12 (stereo partly specified),2,-17,-8,-4,-15,-8,nt,nt,
CCN(CC)c1ccc(N=Cc2c(O)n(-c3ccc(OC)cc3)c(=O)[nH]c2=O)cc1,-80,36*,1,56*,-6,-8,-27,-17,Zta DNA confirm=-5;EBNA-1 counter=-11
N#CC(C#N)=Cc1ccc(O)c(O)c1,-3,-9,-11,-1,-7,-4,nt,nt,
Cc1cccc(N2C(=O)/C(=C/c3ccc(N4CCN(C)CC4)o3)C(=O)NC2=S)c1C,nt,-7,-5,83*,1,0,121*,121*,
O=S(=O)(c1cccc(C(F)(F)F)c1)N1Cc2ccccc2-n2nncc2C1,2,nt,nt,nt,nt,nt,nt,nt,
C=CCNC(=S)/N=C/c1c(O)[nH]c(=O)[nH]c1=O,16,-8,-2,26*,-2,3,14,23*,
O=c1[nH]c(=O)n(Cc2ccccc2)c(O)c1C=NCCCn1ccnc1,16,0,0,48*,8,-1,35*,45*,
O=C(COc1ccc(Br)cc1)N1CCN(Cc2ccc3c(c2)OCO3)CC1,-11,5,0,1,-4,-10,nt,nt,
CC1=NN(c2ccccc2)C(=O)C1/C=C1/C(=O)NC(=O)N(c2cc(C)cc(C)c2)C1=O (stereo unspecified),6,-4,-8,29*,-10,0,32*,50*,
CCOc1ccc(N2C(=O)/C(=C\c3cccs3)C(=O)NC2=S)cc1,nt,0,-5,11,-6,nt,nt,nt,
CCOC(=O)c1c(/N=C/C2C(=O)NC(=S)NC2=O)sc2c1CCC2,nt,20,0,113*,7,-8,20,33*,
CC(C(N)=O)N1CC(c2ccc(Cl)cc2)CC1=O (stereo unspecified),-3,2,0,1,10,-1,nt,nt,
CCC(C)OC(=O)c1c(N)n(Cc2cccs2)c2nc3ccccc3nc12 (stereo unspecified),14,-3,1,-1,1,4,nt,nt,
CC(C)c1ccc(N2C(=O)NC(=O)/C(=C/C=C/c3ccco3)C2=O)cc1,nt,2,-4,102*,2,-9,70*,72*,
O=c1[nH]c(CN2CC=C(c3ccccc3)CC2)nc2scc(-c3ccccc3)c12,50*,-9,1,54*,-17,0,32*,45*,Rpn11 confirm=58*;MMP-2 counter=-20;Thrombin FP=16
Cn1c(O)c(/C=C/C=Nc2ccccc2)c(=O)n(C)c1=S,118*,-3,-4,134*,10,?,67*,74*,Rpn11 confirm=113*;MMP-2 counter=-74;Thrombin FP=+
O=c1[nH]c(=S)[nH]c(O)c1N=Nc1ccc2c(c1)OCCO2,77*,-2,-1,25*,-7,-7,35*,48*,Rpn11 confirm=29;MMP-2 counter=-6;Thrombin FP=45*
O=C1NC(=O)N(c2ccc3c(c2)OCO3)C(=O)/C1=C\c1ccc(N2CCCCC2)o1,nt,2,-3,126*,-4,-7,148*,145*,
CN1C(=O)/C(=C\c2ccc(Br)s2)C(=O)NC1=S,55*,1,0,25*,-5,-8,15,27*,Rpn11 confirm=-2;MMP-2 counter=-1;Thrombin FP=6
SMILES,Rpn11 block,ZTA DNA inh,GRIN3A LBD mod,TPT1 inh,EBNA-1 inhibitor,dFosB act,caTPT1 confirm,RNase T1 inh,others
O=[N+]([O-])c1ccc(N2CCCCC2)c2ncccc12,2,12,0,2,3,1,nt,nt,
COC(=O)C1=C(C(=O)OC)C2OC1c1cc3ccccc3cc12,-2,nt,0,nt,nt,-5,nt,nt,
O=c1c(C=NCc2cccs2)c(O)n(C2CCCCC2)c(=O)n1C1CCCCC1,-14,1,-4,2,-12,-8,nt,nt,
CC(C)Oc1cccc(NC(=O)c2cccn(Cc3ccc4c(c3)OC(F)(F)O4)c2=O)c1,2,14,7,-1,18,-21,nt,nt,
N#CC(C#N)=Cc1ccc(-c2ccccc2F)o1,-71,4,0,-69,0,-4,nt,nt,
Cc1cc(C)cc(N2C(=O)NC(=O)/C(=C\C=C\c3ccco3)C2=O)c1,37,11,12*,47*,5,-8,45*,62*,
CN(C(=O)CN1CC=C(c2ccccc2)CC1)c1c(N)n(Cc2ccccc2)c(=O)[nH]c1=O,5,7,-4,3,-1,4,nt,nt,
C=CCN1C(=O)NC(=O)/C(=C/c2cccn2C)C1=O,4,0,0,52*,7,-4,5,8,
COc1ccc2c3c([nH]c2c1)C(C)NCC3 (stereo unspecified),78*,-5,0,27*,-7,0,2,6,Rpn11 confirm=58*;MMP-2 counter=-8;Thrombin FP=48*
CC1=NN(c2ccccc2)C(=O)C1/C=C1\C(=O)NC(=O)N(c2cc(C)cc(C)c2)C1=O (stereo unspecified),3,-19,-4,24,-2,6,nt,nt,

# Screening results: PubChem, several laboratories
